Screens as filed in PubChem.
Sampled rows, rich in hits. Any-hit rate of the full collection: about 1.6%.
KCNQ2 inh – blocks the rat KCNQ2 potassium channel | O88943 | CHO-K1 KCNQ2, FluxOR thallium flux, 20 min; active compounds read low | B-score at 10 µM | actives 1.1% (n = 310,000);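 active means fluorescence ratio B-score at most minus 3 library SDs, with starting brightness B-score within 2 library SDs, cut at about -5.5 in these data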
KCNQ2 enhance – potentiators of rat KCNQ2 potassium channel. B-score at 10 µM. CHO-K1 KCNQ2, FluxOR thallium flux fluorescence; active compounds read high. AID 2239. O88943. actives 0.54% (n = 310,000);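 active means fluorescence ratio B-score at least 3 SD of library B-scores, with initial fluorescence B-score within 3 of them, cut at about 5.3 in these data; same plate scores as AID 2156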;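 further: B-score of peak minus minimum over baseline fluorescence ratio after K+ and Tl+ stimulus; positive B-score means potentiation of KCNQ2 with more thallium influx and brighter signal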
Kir21 confirm – confirmation of mouse Kir2.1 potassium channel inhibitors. shares compounds with KCNQ2 enhance. Kir2.1-expressing cells, FluxOR thallium flux fluorescence; active compounds read low. Tl flux remaining, % of negative control (active compounds read low), % at 10 µM. actives 41% (n = 2,300);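 active means Primary-screen hit whose thallium flux fell at least 3 control SD below untreated wells in both duplicates, with normal baseline fluorescence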;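 further: 0% = blank wells without stimulus and 100% = stimulated no-compound controls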
Target sequence (P35561 whole entry, looked up): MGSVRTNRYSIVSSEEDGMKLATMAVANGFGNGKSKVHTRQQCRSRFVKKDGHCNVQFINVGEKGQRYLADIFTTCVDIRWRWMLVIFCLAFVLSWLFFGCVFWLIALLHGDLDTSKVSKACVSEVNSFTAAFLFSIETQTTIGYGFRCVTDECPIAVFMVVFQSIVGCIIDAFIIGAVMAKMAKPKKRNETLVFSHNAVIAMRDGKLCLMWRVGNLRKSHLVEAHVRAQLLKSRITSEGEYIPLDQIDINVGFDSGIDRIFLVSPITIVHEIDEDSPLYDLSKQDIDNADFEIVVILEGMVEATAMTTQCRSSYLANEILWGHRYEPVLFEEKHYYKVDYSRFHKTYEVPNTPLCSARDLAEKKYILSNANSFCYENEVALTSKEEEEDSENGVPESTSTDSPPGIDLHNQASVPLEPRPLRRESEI
HEK293 Tl flux – parental HEK293 activity in Kir2.1 inhibitor counter-screen | shares compounds with KCNQ2 enhance | parental HEK293 cells, FluxOR thallium flux fluorescence; 0% = unstimulated blank wells | FluxOR signal as % of negative control (100 = no effect), % at 10 µM | actives 19% (n = 2,300);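 active means dye signal at least 3 control SD above or below untreated wells in both duplicates, raw fluorescence within 3, either direction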;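 further: percent is based on the flux ratio of peak minus minimum fluorescence over baseline F0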
CHO-K1 Tl ctr – counter-screen for KCNQ2 potentiators: effect in parental CHO-K1 cells; actives 43% (n = 1,200); FluxOR thallium flux fluorescence; zero = vehicle mean+3SD, 100% = vehicle-minus-blank window; shares compounds with KCNQ2 enhance; AID 2282; activity increase over 3SD of controls, % at 10 µM;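 active means signal rise of at least 3 SD above the untreated control mean, in both duplicate wells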;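 further: counter screen of KCNQ2 potentiator hits so any rise reflects channel-independent effects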
KCNQ1 sel pot – selectivity of KCNQ2 potentiators: effect on human KCNQ1 | shares compounds with KCNQ2 enhance | CHO KCNQ1 stable, FluxOR thallium flux fluorescence; beyond 3SD, as % of vehicle-control signal | activation over 3SD threshold, % at 10 µM | actives 28% (n = 1,200) | AID 2283;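 active means fluorescence ratio rise of at least 3 SD of vehicle wells above their mean, in both replicate wells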;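 further: 0% = vehicle mean plus 3 SD and 100% = vehicle minus unstimulated blank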
KCNQ2 pot confirm – rat KCNQ2 channel potentiator confirmation | actives 68% (n = 1,200) | shares compounds with KCNQ2 enhance | AID 2287 | potentiation, less the hit threshold, % at 10 µM | CHO-KCNQ2 cells, FluxOR thallium flux fluorescence;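 active means fluorescence ratio rising 3 SD or more over the vehicle control mean in both replicates, plus primary screen hit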;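 further: peak minus minimum thallium fluorescence divided by baseline after K/Tl stimulus; 0% = vehicle mean plus 3 SD and 100% = vehicle minus unstimulated blank difference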
Kir21 spec – tests whether KCNQ2 potentiators also affect mouse Kir2.1; shares compounds with KCNQ2 enhance; HEK293 Kir2.1, FluxOR thallium flux fluorescence; activity over 3SD threshold, % at 10 µM; actives 2% (n = 1,200); AID 2345;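 active means fluorescence ratio rise of at least 3 SD above the vehicle-control mean, seen in both replicates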;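 further: 0% = vehicle mean plus 3 SD and 100% = vehicle minus no-stimulus blank window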
KCNQ2 W236L MoA – KCNQ2 potentiators acting on retigabine-insensitive rat KCNQ2 W236L mutant | shares compounds with KCNQ2 enhance | CHO KCNQ2-W236L, automated patch clamp current | current increase over 3SD of negative controls (%), active compounds read high, % at 25 µM | actives 10% (n = 940) | AID 2558;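 active means current increase at least 3 SD of the untreated controls above them in both duplicate recordings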
Active calls of the source: *; i = inactive; . = not tested or not shown.

SMILES | KCNQ2 inh | KCNQ2 enhance | Kir21 confirm | HEK293 Tl flux | others
Cc1c(C2C(C#N)=C(N)N(c3cccc([N+](=O)[O-])c3)C3=C2C(=O)CCC3)cnn1C (stereo not given) | i | . | . | .
Nc1nc(Nc2ccc(Cl)cc2)nc2ccccc12 | i | . | i | 173.5%*
c1ccc(CN2CCN(CCOCCOc3cccc4ccccc34)CC2)cc1 | i | . | 19.0%* | i
CC(=O)/C(=N\Nc1ccccc1)Sc1cccc2cccnc12 | i | . | . | .
COC(CNC(=O)C(=O)Nc1cc2c3c(c1)CCN3C(=O)CC2)OC | i | . | . | .
CCN(Cc1ccccc1)C(c1ccccn1)c1nnnn1C(C)(C)CC (stereo not given) | i | . | . | .
CSc1ncccc1C(=O)Nc1nnc(C2CC2)s1 | i | 0.41 | . | .
COc1ccc(CNCC(O)(c2ccccc2)c2ccccc2)cc1 | i | . | 55.5%* | i
COc1ccc(C2=NOC(Cn3c(Cc4ccc(Cl)cc4)nc4c3c(=O)n(C)c(=O)n4C)C2)cc1 (stereo not given) | i | 5.4* | i | i | CHO-K1 Tl ctr=6.7*;KCNQ1 sel pot=-39.1;KCNQ2 pot confirm=-12.7;Kir21 spec=-24.1
CCOC(=O)c1cc2c(s1)-c1c(C)cccc1OC2 | i | . | . | .
CCSc1nc2c(sc3ccccc32)c(=O)n1C(C)C | i | 6.03* | i | 243.5%* | CHO-K1 Tl ctr=29.2*;KCNQ1 sel pot=1.2*;KCNQ2 pot confirm=24.9*;Kir21 spec=-33.6;KCNQ2 W236L MoA=i
COc1ccc(C(=O)NCCC2=CCCCC2)cc1 | i | . | . | .
CCN(c1ccccc1)S(=O)(=O)c1ccc(C(C(=O)OC)C(=O)OC)c([N+](=O)[O-])c1 | i | . | . | .
CN(C)C(=O)c1ccccc1Sc1cc(Cl)ccc1Cl | i | . | 47.0%* | i
O=C(OC(C(=O)Nc1ccc(Cl)cc1C(F)(F)F)c1ccccc1)C1=COCCO1 (stereo not given) | i | . | . | .
COc1cccc(C(=O)Nc2ccc(C(=O)c3ccncc3)cc2)c1 | i | 2.53 | . | .
Nc1nc(-c2cccnc2)nc2sc3c(c12)CCCC3 | i | 3.48 | . | .
O=C(NCCNC(=O)c1cccnc1)c1ccc(Br)cc1 | i | 0.01 | . | .
CCN(CC)Cc1c(C(=O)N/N=C(\C)c2ccncc2)nnn1-c1nonc1N | i | 0.49 | . | .
O=C(c1cc(-c2cccnc2)nc2ccc(Cl)cc12)N1CCN(S(=O)(=O)c2cccs2)CC1 | i | . | . | .
CC1CCc2c(sc(NC(=O)c3ccccc3C(=O)O)c2C#N)C1 (stereo not given) | i | 3.91 | . | .
CCn1c(SCC(O)c2ccccc2)nnc1-c1ccccc1 (stereo not given) | i | 0.68 | . | .
CCN(CC)CCCNC(=O)CCn1nc(-c2ccccc2)ccc1=O | i | 0.05 | . | .
O=C(NNC1=C(C(=O)C(F)(F)F)CCC1)c1ccc(Br)cc1 | i | 4.77 | . | .
CN(C)CCOc1ccccc1Cc1ccccc1 | i | 0.7 | . | .
SMILES | KCNQ2 inh | KCNQ2 enhance | Kir21 confirm | HEK293 Tl flux | others
Cc1ccc(O)c(/C=N/NC(=O)Cc2ccc(Cl)cc2)c1 | i | 5.34* | i | i | CHO-K1 Tl ctr=-7.0;KCNQ1 sel pot=42.8*;KCNQ2 pot confirm=-5.4;Kir21 spec=-20.9
CNCCCCOc1ccccc1Cc1ccccc1 | i | . | 28.5%* | i
COc1ccccc1CNC(=O)CSCc1cnn(-c2ccccc2)c1-n1cccc1 | i | . | i | i
CCOc1ccc(N(C)C(=O)CCc2nnc3ccc(N4CCC5(CC4)OCCO5)nn23)cc1 | i | . | . | .
O=C(Nc1cccc2ccccc12)N1N=CCC1c1ccccc1 (stereo not given) | i | . | . | .
O=C(CN1CCCCC1)NNc1nc(-c2ccccc2)c2cc(Cl)ccc2n1 | i | 11.1* | i | i | CHO-K1 Tl ctr=-14.9;KCNQ1 sel pot=-19.4;KCNQ2 pot confirm=15.4*;Kir21 spec=-35.0;KCNQ2 W236L MoA=i
Cc1ccc(C2(CCNCc3ccco3)CCOC(C(C)C)C2)cc1 (stereo not given) | i | . | . | .
O=C(NCc1ccc(Cl)cc1Cl)Nc1ccccc1 | i | 10.7* | i | i | CHO-K1 Tl ctr=-3.4;KCNQ1 sel pot=4.9*;KCNQ2 pot confirm=29.2*;Kir21 spec=-33.9;KCNQ2 W236L MoA=9.9%*
O=C(CSc1nc(-c2ccco2)cc(C(F)(F)F)n1)N1CCSCC1 | i | 11.8* | i | i | CHO-K1 Tl ctr=-2.8;KCNQ1 sel pot=68.4*;KCNQ2 pot confirm=34.1*;Kir21 spec=-35.8;KCNQ2 W236L MoA=i
O=C(NNC(=O)c1ccccc1Cl)c1ccccc1Cl | i | 0.96 | . | .
CC(=O)N1CCC(C(=O)OCc2ccccc2F)(c2ccccc2)CC1 | i | . | . | .
Cc1oc2cc([N+](=O)[O-])c(O)c([N+](=O)[O-])c2c1C(=O)c1ccc(Cl)cc1 | i | 7.93* | i | 143.5%* | CHO-K1 Tl ctr=87.8*;KCNQ1 sel pot=-9.7;KCNQ2 pot confirm=14.2*;Kir21 spec=-33.5;KCNQ2 W236L MoA=10.1%*
COc1ccc(NC(=O)c2csc3c2CCCC3)cc1 | i | . | . | .
CN(C(=O)COC(=O)c1ccc(Br)c([N+](=O)[O-])c1)c1c(N)n(Cc2ccccc2)c(=O)[nH]c1=O | i | 0.34 | . | .
O=C(c1ccccc1)c1ccc(OCC(O)CNCc2cccc(Cl)c2)cc1 (stereo not given) | i | . | 47.5%* | i
c1ccc2c(c1)Sc1ccccc1-n1cnnc1-2 | i | . | . | .
COc1ccc(CCOC(=O)c2ccc(N)c([N+](=O)[O-])c2)cc1 | i | 1.52 | . | .
Cc1ccc(NC(=S)NC(=O)c2cncc(Br)c2)cc1Cl | i | 7.23* | i | i | CHO-K1 Tl ctr=0.8*;KCNQ1 sel pot=-8.5;KCNQ2 pot confirm=-15.6;Kir21 spec=-37.8
COc1cc(C)c(NC(=S)NCCCN2CCOCC2)cc1OC | i | . | . | .
O=C(Nc1ccccc1)OC1CCC2CC1CCC2OC(=O)Nc1ccccc1 (stereo not given) | i | . | . | .
O=C(O)c1ccccc1NC(=O)C(c1ccccc1)c1ccccc1 | i | 1.45 | . | .
Cn1c(=O)c2c(nc(Br)n2Cc2ccccc2Cl)n(C)c1=O | i | . | . | .
Cc1ccc(-n2c(SCC(=O)Nc3ccc4c5c(cccc35)CC4)nc(O)cc2=O)cc1 | i | 2.31 | . | .
COc1ccc(NC(=O)CSCC(=O)Nc2ccccc2N2CCCC2)cc1 | i | 0.75 | . | .
COc1ccc(C(CCNCc2ccc(N(C)C)cc2)c2ccccc2OC)cc1 (stereo not given) | i | . | . | .
NNC(=O)c1ncoc1-c1ccc(Cl)cc1 | i | . | . | .
Cc1noc(C)c1CSCC(=O)Nc1ccccc1N1CCCCC1 | i | . | 56.0%* | 76.0%*
